These results are taken from PubChem BioAssay (NCI).

Molecules are shown by their SMILES. Compounds without any hit were thinned out: in the full panel of roughly 79,000, 15% have a hit. A number with no mark means an inactive call. Rule as the data show it: active = growth inhibition above about 70%; inactive = the rest.

This assay can be described thus: NCI Yeast Anticancer Drug Screen. Data for the mlh1 rad18 strain (AID 175). Conditions: S. cerevisiae mlh1 rad18 strain growth inhibition; at 50.0 µM; stronger effect = higher value. The method in brief: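 Compound-treated yeast growth, normalised to vehicle controls. Strain bears defined DNA repair mutations.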
In the case of `O=C/C=C/c1ccco1`, the growth inhibition is 31.8%.

Consider `CC(C)c1cc(C(C)C)c(S(=O)(=O)N=[N+]=[N-])c(C(C)C)c1`, for which the growth inhibition is -7.95%.

For the compound `N#CC(C#N)=Cc1ccccc1O`, the growth inhibition is -9.7%.

Regarding `CC(C)c1cc2c(cc1O)C1(C)CCCC(C)(C)C1=CC2=O` (centres undefined), the growth inhibition is -13.1%.
